Most compounds without a hit are left out; they make up all but 8% or so of the library.
ELG1 repair inh: qHTS screen for small molecules that inhibit ELG1-dependent DNA repair in human embryonic kidney (HEK293T) cells expressing luciferase-tagged ELG1; HEK293T ELG1-luciferase reporter, luminescence, 16 h; DNA damage induced by 5-fluorouridine; Potency, µM (highest dose often 46.1 µM), actives largely listed as inhibitors; 330,000 tested, 2.3% active; AID 504467, 2011; also: nearly all actives have a fitted effect of over 55% in size
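Step one: seed 2,000 cells per well. Step two: pin-transfer compound or DMSO alongside 5-fluorouridine. Step three: incubate 16 hr, 37 °C, 5% CO2. Step four: add ONE-Glo, wait 30 min, read luminescence.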
RORg inh: qHTS for inhibitors of ROR gamma transcriptional activity; 310,000 tested, 5.4% active; Drosophila S2 Gal4-RORgamma UAS-luciferase reporter, 20 h; Nuclear receptor ROR-gamma (Mus musculus), P51450; Potency, µM (highest dose often 53.6 µM), usual class: inhibitors; also: nearly all actives have a fitted effect of over 60% in size
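Stable Schneider cell line, Gal4 DNA-binding domain fused to ROR gamma, UAS-luciferase. Cmpd 1 hr RT → CuSO4 700 uM final → 20 hr RT → luciferase reagent 10 min → luminescence.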
TSHR antag: Antagonists of the Thyroid Stimulating Hormone Receptor: HTS campaign | TSHR-expressing cells, TSH-stimulated cAMP HTRF, 2 h; active compounds read low | activity change, negative = inhibition, % at 11.5 µM | 330,000 tested, 0.2% active | AID 504810, 2011;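 active = activity change below a set negative limit, meaning inhibition stronger than a set level, cut at about -70% in these data; inconclusive = activity change between two set negative limits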
Target sequence (P16473 whole entry, looked up): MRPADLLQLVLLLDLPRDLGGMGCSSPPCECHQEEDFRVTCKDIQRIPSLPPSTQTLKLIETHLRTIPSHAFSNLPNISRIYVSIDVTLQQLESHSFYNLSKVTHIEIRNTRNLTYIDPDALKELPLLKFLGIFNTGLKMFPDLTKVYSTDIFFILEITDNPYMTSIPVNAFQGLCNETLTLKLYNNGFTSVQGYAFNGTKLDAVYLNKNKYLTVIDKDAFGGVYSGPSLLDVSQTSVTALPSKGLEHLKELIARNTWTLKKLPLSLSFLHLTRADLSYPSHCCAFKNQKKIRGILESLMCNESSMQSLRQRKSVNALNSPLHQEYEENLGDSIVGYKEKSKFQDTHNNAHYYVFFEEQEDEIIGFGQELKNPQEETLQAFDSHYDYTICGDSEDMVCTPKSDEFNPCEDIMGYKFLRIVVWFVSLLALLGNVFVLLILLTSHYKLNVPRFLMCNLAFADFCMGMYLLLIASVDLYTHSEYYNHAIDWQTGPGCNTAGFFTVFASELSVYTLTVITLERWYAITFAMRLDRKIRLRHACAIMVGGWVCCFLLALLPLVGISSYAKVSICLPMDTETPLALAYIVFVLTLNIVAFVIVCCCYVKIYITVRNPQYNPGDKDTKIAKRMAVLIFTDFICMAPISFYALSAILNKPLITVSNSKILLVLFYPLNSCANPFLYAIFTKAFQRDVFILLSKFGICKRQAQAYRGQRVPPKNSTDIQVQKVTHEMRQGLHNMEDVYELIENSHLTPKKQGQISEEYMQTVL
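TSHR-expressing cells were treated with compounds, then stimulated with TSH at EC80 (4nM final) for 2 hours at 37 deg C. Cellular cAMP was measured by HTRF competition between lysate cAMP and cAMP-d2 for a cryptate-labelled anti-cAMP antibody.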
Coupling enz: qHTS Assay for Inhibitors of Fructose-1,6-bisphosphate Aldolase from Giardia Lamblia: Coupling assay counterscreen | coupling enzyme system counterscreen, AmpLite Red fluorescence | activity change, negative = inhibition, % at 58.2 µM, hits read low | 290,000 tested, 0.67% active; in the data active = activity change below about -30%
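Coupling enzymes only (glyceraldehyde-3-phosphate) + compound, at 57.5 uM final, 10 min RT; add substrate/coupling/AmpLite Red mix, 20 min RT; fluorescence ex 525/em 598 nm. Actives flag coupling-system interference.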
VP16 counter: VP16 counterscreen qHTS for inhibitors of ROR gamma transcriptional activity. Drosophila S2 Gal4-VP16 UAS-luciferase, luminescence, 20 h. Potency, µM (doses to about 53.6 µM), actives largely listed as inhibitors. 310,000 tested, 3.5% active. AID 2546, 2010;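 also: Gal4-VP16 expression switched on by copper sulfate through the metallothionein promoter; nearly all actives have a fitted effect of over 50% in size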
Each line names hits and unclear results; the compound was inactive in the other large screens; ! = repeats disagree. Unless noted, calls follow the shape of the dose curve; as a rule, active = well fitted curve in the direction sought with a large enough effect; inconclusive = small, poorly fitted or top-dose-only effect, or another doubt; inactive = no such curve, though single readings can be large; an effect the other way counts as inactive or inconclusive.

CC(C)Nc1nc(C#N)nc(Nc2ccccc2)n1	VP16 counter inconclusive (no result: ELG1 repair inh, RORg inh, TSHR antag)
CCOc1ccc(NC(=S)Nc2cccnc2)cc1	RORg inh inconclusive
COc1cccc(CN2CCNC(=O)C2CC(=O)N2CCCCO2)c1OC (stereo unspecified)	ELG1 repair inh inconclusive, Coupling enz -45
CC(C(=O)N1CCN(C(=O)c2ccco2)CC1)N1C(=O)NC2(CCCCC2C)C1=O (stereo unspecified)	none (no result: RORg inh, Coupling enz, VP16 counter)
CCOc1ccc(C=C2SC(=O)N(CCN)C2=O)cc1	RORg inh 0.631µM (no result: ELG1 repair inh, TSHR antag)
Cc1ccc(CN2CC(C(=O)N3CCN(S(=O)(=O)c4ccc(C(C)C)cc4)CC3)CC2=O)cc1 (stereo unspecified)	ELG1 repair inh 11.6µM (no result: RORg inh, Coupling enz, VP16 counter)
O=C(COc1ccc2c(c1)OCO2)Nc1nccs1	ELG1 repair inh inconclusive, RORg inh 10µM, VP16 counter inconclusive
COc1cccc(/C=N/NC(=O)c2cc3c(OC)ccc(OC)c3[nH]2)c1O	ELG1 repair inh 3.7µM, RORg inh 1.6µM, VP16 counter 2.8µM
CCc1ccc(NC(=S)N2CCC(NC(=O)c3ccccc3OC)CC2)cc1	RORg inh 10µM
O=C(NCc1cnc2ccccn12)C1CCC(=O)N(Cc2cccc(F)c2)C1 (stereo unspecified)	none (no result: Coupling enz)
CC(=O)Nc1nc(C2COc3ccccc3O2)cs1 (stereo unspecified)	ELG1 repair inh inconclusive, RORg inh 12.6µM
CCOC(=O)[C@H]1[C@H]2COc3ccc(Br)cc3[C@@H]2N2C(=O)CN(CC3CCCO3)C(=O)[C@@]12C (stereo partly specified)	none (no result: RORg inh, Coupling enz, VP16 counter)
COc1cc(C)c(Cl)cc1S(=O)(=O)NCc1ccccn1	RORg inh inconclusive
CCCCC1(Cc2ccc([N+](=O)[O-])cc2)C(=O)N(c2ccccc2)N(c2ccccc2)C1=O	RORg inh inconclusive, VP16 counter 7.1µM
COc1cc(/C=N/Nc2ncnc3sc4c(c23)CCC4)ccc1O	ELG1 repair inh inconclusive, VP16 counter inconclusive
CC[C@@H]1OC(=O)[C@H](C)[C@H](O[C@@H]2C[C@](C)(OC)[C@H](O)[C@H](C)O2)[C@H](C)[C@H](O[C@@H]2O[C@@H](C)C[C@@H](N(C)C)[C@@H]2O)[C@](C)(O)C[C@H](C)C(=NOCOCCOC)[C@H](C)[C@H](O)[C@]1(C)O	VP16 counter inconclusive (no result: ELG1 repair inh, TSHR antag)
CC(C)C[C@H](NC(=O)[C@H](CC(C)C)NC(=O)[C@H](Cc1ccccc1)NC(=O)[C@@H](N)CO)C(=O)N[C@@H](CCCN=C(N)N)C(=O)N[C@@H](CC(N)=O)C(=O)O	none (no result: ELG1 repair inh, TSHR antag)
CN(C)c1ccc(N=Nc2ccc(C(=O)O)cc2)cc1	ELG1 repair inh inconclusive, RORg inh 0.5µM, VP16 counter 1.4µM
Cc1ccc(-c2nc(CSCC(=O)NCCN3CCN(Cc4ccccc4)CC3)c(C)o2)cc1	ELG1 repair inh 16µM, VP16 counter inconclusive
CC(C)CCn1c(=S)[nH]c2ncccc2c1=O	RORg inh 5.01µM
O=C(CNC1=NCCC1)c1ccc(Cl)cc1	Coupling enz -35.9
COc1ccc(NC2CCCN(C(=O)c3cc(C)nc4cc(F)ccc34)C2)cc1 (stereo unspecified)	none
O=C(NCc1ccccc1)c1cccnc1Sc1ccccc1	none
O=C(CN(c1ccc(Cl)cc1)S(=O)(=O)c1ccc(Cl)c([N+](=O)[O-])c1)NCCc1ccccc1	ELG1 repair inh inconclusive
COc1ccc(C(CNC(=O)CCNC(=O)c2ccccc2OC)N2CCCC2)cc1 (stereo unspecified)	ELG1 repair inh inconclusive (no result: RORg inh, Coupling enz, VP16 counter)
CCCCc1ccc(NC(=S)NCc2cccnc2)cc1	RORg inh inconclusive, VP16 counter inconclusive
Cc1cc(C)cc(CC(Cc2nc3ccccc3[nH]2)c2nc3ccccc3[nH]2)c1 (stereo unspecified)	ELG1 repair inh inconclusive, RORg inh 11µM, VP16 counter 11µM
O=S(=O)(NCc1ccccn1)c1cc(Cl)ccc1Cl	RORg inh 8.9µM, VP16 counter 10µM
Oc1c(Br)cc(Br)c2cccnc12	RORg inh 0.282µM (no result: ELG1 repair inh, TSHR antag)
S=c1[nH]nc(COc2ccc(Cl)cc2)o1	RORg inh 6.3µM, VP16 counter inconclusive
Nc1ccccc1C(=O)NNC1=C(C(=O)C(F)(F)F)CCC1	ELG1 repair inh inconclusive, RORg inh 7.1µM, VP16 counter inconclusive
O=C1CSC2=NCN(c3ccc4c(c3)OCO4)CN12	ELG1 repair inh inconclusive
Cn1c(C(=O)c2ccccc2)nc2ccccc21	ELG1 repair inh inconclusive
Cc1cc(C)c2c(N)c(C(=O)c3cccc(Cl)c3)sc2n1	ELG1 repair inh 25.9µM
CCOc1cccc(/C=N/NS(=O)(=O)c2ccc(C)c([N+](=O)[O-])c2)c1O	RORg inh inconclusive, VP16 counter 3.16µM
O=C(CSc1ccc(Cl)cc1)Nc1nnc(-c2cccc([N+](=O)[O-])c2)s1	RORg inh 10µM, VP16 counter inconclusive
CC(C)CCN(C(=O)CCCSc1nc2ccccc2[nH]1)c1c(N)n(Cc2ccccc2)c(=O)[nH]c1=O	none (no result: RORg inh, Coupling enz, VP16 counter)
Cc1nc(CS(=O)(=O)c2ccc(Cl)cc2)cc(N2CCOCC2)n1	none
CN(C)/C=N/C(=S)Nc1ccc(Cl)cc1	ELG1 repair inh inconclusive, RORg inh 6.3µM
COc1ccc(C(=O)Nc2cc3c(cc2OC)CCCC3)cc1Br	RORg inh inconclusive
COc1cc(C(=O)N/N=C/c2cc([N+](=O)[O-])cs2)cc(OC)c1OC	RORg inh 3.98µM, VP16 counter inconclusive
CC(c1ccccc1)n1c(-c2ccc(C(C)(C)C)cc2)n[nH]c1=S (stereo unspecified)	RORg inh 7.1µM, VP16 counter 7.1µM
NC(=O)C1CC(=O)N(c2ccc(OCc3ccccc3Cl)cc2)C1 (stereo unspecified)	ELG1 repair inh inconclusive
COc1cc(C(=O)NCc2ccco2)c(Br)c(OC)c1OC	none
O=C(O)COc1ccc(/C=N/Nc2nc(Nc3ccccc3)nc(N3CCCCC3)n2)cc1	RORg inh inconclusive, VP16 counter inconclusive
CCOC(=O)C1=C(CC)Nc2ccccc2N=C1NC(=O)c1ccc(OC)c(S(=O)(=O)N2CCCCC2C)c1 (stereo unspecified)	ELG1 repair inh 23µM
O=S(=O)(c1ccc(Br)cc1)c1cnc2ccccc2n1	ELG1 repair inh inconclusive, RORg inh 11µM, VP16 counter inconclusive
Cc1ccc(Cl)cc1NC(=O)c1ccccc1OCC(=O)Nc1ccc(Cl)cc1	RORg inh inconclusive, VP16 counter 11µM
COc1ccc(NC(=O)c2ccc(S(=O)(=O)N(C)c3ccccc3)cc2)cn1	ELG1 repair inh 10µM, RORg inh inconclusive, VP16 counter inconclusive
COc1ccc(C(CNC(=O)c2cc3ccccc3cc2O)N2CCOCC2)cc1 (stereo unspecified)	ELG1 repair inh inconclusive (no result: RORg inh, Coupling enz, VP16 counter)
CC(C)CCCC(C)C1CCC2C3CC[C@H]4CC(=O)CC[C@@]4(C)C3CC[C@@]12C (stereo partly specified)	none (no result: ELG1 repair inh, TSHR antag)
COn1c2c(c3c4no[n+]([O-])c4ccc31)CCCC2	none
CCOC(=O)C1CCN(c2nc(N)c3c(N)nc(SCC(=O)O)cc3c2C#N)CC1	Coupling enz -32
CC1=Nc2ccccc2N=C(NC(=O)CSC(=S)N2CCCCC2)C1c1ccccc1 (stereo unspecified)	ELG1 repair inh 20.6µM

Screening data: PubChem, National Center for Advancing Translational Sciences (NCATS)
